Screens deposited in PubChem by National Center for Advancing Translational Sciences (NCATS).
FLuc modulator – inhibits or activates purified firefly luciferase, miR-21 counter-screen. AID 588342. purified FLuc, Km substrates, luminescence inhibition. Potency, µM (top dose mostly 57.5 µM), for inactives: top-dose activity change, negative = inhibition, actives largely listed as inhibitors. 360,000 compounds, 6.9% hits. P08659;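 also: plate controls were vehicle for no effect and reference inhibitor for full effect; nearly all actives have a fitted effect of over 55% in size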
Target sequence (P08659 whole entry, looked up): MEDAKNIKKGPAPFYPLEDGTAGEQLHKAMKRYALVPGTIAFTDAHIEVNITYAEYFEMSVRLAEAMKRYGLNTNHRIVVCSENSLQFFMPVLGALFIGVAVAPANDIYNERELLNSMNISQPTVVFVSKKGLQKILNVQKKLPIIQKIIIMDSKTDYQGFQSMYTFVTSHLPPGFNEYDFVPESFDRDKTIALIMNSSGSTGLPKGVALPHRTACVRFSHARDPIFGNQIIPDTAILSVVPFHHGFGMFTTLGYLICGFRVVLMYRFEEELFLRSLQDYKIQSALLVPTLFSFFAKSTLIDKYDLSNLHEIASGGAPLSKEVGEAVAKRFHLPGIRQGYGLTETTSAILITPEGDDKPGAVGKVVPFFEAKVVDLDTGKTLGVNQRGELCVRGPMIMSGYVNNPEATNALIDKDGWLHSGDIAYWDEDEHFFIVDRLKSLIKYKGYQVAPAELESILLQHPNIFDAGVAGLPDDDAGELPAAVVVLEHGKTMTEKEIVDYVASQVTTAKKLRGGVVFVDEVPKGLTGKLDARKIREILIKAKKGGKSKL
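Purified P. pyralis luciferase (10nM final) with 10uM D-luciferin and 10uM ATP (Km levels) in 50mM Tris acetate pH 7.5, 10mM Mg acetate, 0.01% Tween-20, 0.05% BSA; qHTS 6-point titration, ~60 µM downward; luminescence read.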
ELG1 genotox – inducers of genotoxicity in HEK293T ELG1-luciferase cells; HEK293T ELG1-luciferase reporter, luminescence, 16 h; Potency, µM (highest dose often 46 µM), inactives show top-dose activity change, positive = activation, usual class: activators; 330,000 compounds, 1.3% hits; AID 504466; also: % of control where 0% means no effect; nearly all actives have a fitted effect of over 60% in size
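DMSO vehicle served as control against compound-treated ELG1-luciferase HEK293T cells; exposure lasted 16 hr at 37 °C and 5% CO2, followed by ONE-Glo luminescence detection after 30 min.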
Rab9 prom act – activators of Rab9 promoter | Huh7 Rab9 promoter-luciferase reporter, luminescence, 24 h | Potency, µM (highest dose often 9.22 µM), inactives show top-dose activation, negative = inhibition, actives largely listed as activators | 320,000 compounds, 2.8% hits; also: % of control where 0% means no effect; nearly all actives have a fitted effect of over 60% in size
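Using Huh7 cells stably transfected with Rab9 promoter–luciferase, compounds were incubated 24 h at 37 °C, 5% CO2; luciferase luminescence was read 10 min after reagent addition.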
p53 reactivation – re-activators of mutant p53; 320,000 compounds, 0.063% hits; H1299 p53-A138V BP100-luciferase reporter, luminescence, 24 h; Potency, µM (series often up to 92.2 µM), inactives show top-dose activity change, positive = activation, hits mostly activators; AID 504706; also: % of control where 0% means no effect; nearly all actives have a fitted effect of over 45% in size
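p53-null H1299 cells stably carrying temperature-sensitive p53-A138V and a BP100-luciferase reporter were pinned with compounds (4-point, 1:5 series) and held 24 hrs at 37 deg C. Luminescence was read 10 min after detection reagent.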
NPC1 promoter act – activates the NPC1 promoter | Potency, µM (titrated, usually from 9.22 µM), inactives show top-dose activation, hits mostly activators | Huh7 NPC1 promoter luciferase reporter, 24 h | 320,000 compounds, 2.4% hits; also: % of control where 0% means no effect; nearly all actives have a fitted effect of over 60% in size
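Luminescence read-out of NPC1 promoter-driven luciferase in stably transfected Huh7 cells; compounds delivered in DMSO and left 24 h at 37C, 5% CO2, qHTS titration format.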
SMN2 splice enh – increases expression of the SMN2 splice variant; HEK293 SMN2-luciferase splicing reporter, luminescence, 30-36 h; Potency, µM (top dose mostly 46.1 µM), without a hit: at the highest dose activity change, positive = activation, most hits filed as activators; 210,000 compounds, 2.8% hits; AID 1458; also: % of control where 0% means no effect; nearly all actives have a fitted effect of over 55% in size
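HEK293 cells carry an SMN2 minigene-luciferase reporter in which exon 7 inclusion puts luciferase in frame. Cells were seeded at 2000 cells/well, attached for 10-12 hours, then exposed to compounds for 30-36 hours at 37C before ONE-Glo luminescence.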
The depositor's hits bear a star; ? = inconclusive; · = no result shown; [ ] = dose if it differs, or a comment. Compounds with a hit are over-represented: about 7.3% of the library has one in this group of screens. Calls follow the shape of the dose curve; as a rule, active = well fitted curve in the direction sought with a large enough effect; inconclusive = small, poorly fitted or top-dose-only effect, or another doubt; inactive = no such curve, though single readings can be large; an effect the other way counts as inactive or inconclusive. Potency is read from the fitted curve at half-maximal effect.

SMILES	FLuc modulator	ELG1 genotox	Rab9 prom act	p53 reactivation	NPC1 promoter act	SMN2 splice enh
CCOC(=O)c1ccc(NC(=O)N2CCCCCC2)cc1	8.5µM*	5.8µM*	1.8µM*	21%	1.1µM*	·
Cc1ccc(C)c(C(=O)COC(=O)c2cc(Cl)nc3ccccc23)c1	12µM*	2%	-3%	18%	1%	-10%
CN(C)/C=C/C(=O)c1cccc([N+](=O)[O-])c1	0%	6%	-32%	6%	0%	8%
COc1ccc(NC(=O)c2oc3ccccc3c2C)cn1	0%	2%	5%	-2%	1%	·
Oc1ccc2ccccc2c1N=Nc1ccccc1F	17µM*	1%	2%	?	?	·
Cc1ccc(CONC(=O)c2ccccc2)cc1	15µM*	?	?	20%	?	·
Cc1ccc(CSc2nnc(SCC(=O)N/N=C/C=C/c3ccccc3[N+](=O)[O-])s2)cc1	1.3µM*	16%	-5%	23%	-4%	-45%
CCC(C(=O)OCC(=O)Nc1ccc(SC(F)F)cc1)c1ccccc1 (centres undefined)	-17%	8%	-1%	-9%	-4%	-10%
O=C(NC(=S)Nc1cccnc1Cl)c1ccco1	15µM*	8%	?	22%	22%	15%
C=CCSc1nc(-c2ccc(OC)cc2)c(C#N)c(=O)n1CC=C	-3%	-7%	-3%	-1%	-8%	-18%
Fc1ccc(-c2cn3cc(Cc4ccccc4)sc3n2)cc1	0.12µM*	·	·	·	·	6.3µM*
O=C(N/N=C\c1c(O)ccc2ccccc12)c1ccc(O)cc1	12µM*	23%	3%	21%	-41%	·
COc1cc(/C=N/NC(=O)CN2CCCCC2)ccc1OCc1ccc(Br)cc1	15µM*	?	2%	?	9%	10µM*
COc1cccc(/C=N/NC(=O)CN2CC(c3ccccc3)CC2=O)c1O (centres undefined)	12µM*	4%	-19%	?	-8%	-48%
CCOc1ccc(CN2C(=O)c3ccccc3Sc3ccc(C(=O)NCc4ccc5c(c4)OCO5)cc32)cc1	7%	·	·	·	·	3%
N#CC1=C2SCN(c3ccccc3)CN2C(=O)CC1c1c(Cl)cccc1Cl (centres undefined)	11µM*	0%	0%	?	-1%	10%
Cc1c(-c2nc(N)nc(Nc3ccccc3)n2)oc2ccccc12	4.8µM*	7.3µM*	2.5µM*	-5%	1.4µM*	11µM*
Cc1ccc(-c2cc(C(=O)N3CCN(C(=O)c4ccco4)CC3)no2)cc1	?	10%	-4%	1%	15%	-14%
COc1ccc(-c2noc(CN(C(=O)C(C)(C)C)C(C)C)n2)cc1	?	15µM*	26%	2%	18%	4%
S=C(Nc1ccc2c(c1)OCO2)Nc1ccc2c(c1)OCO2	?	7%	7%	6%	5%	9%
Cc1ccc2nc(/C(C#N)=C\c3cc(O)ccc3[N+](=O)[O-])[nH]c2c1	19µM*	1%	0%	13%	-1%	3%
Cc1cc(C(=O)COC(=O)c2ccncc2)c(C)n1Cc1ccco1	0.85µM*	3%	?	8%	-12%	6%
O=C(Nc1ccc(Cl)c(C(F)(F)F)c1)C(Cc1ccccc1)NS(=O)(=O)c1ccc(Br)s1 (centres undefined)	3%	·	·	·	·	-2%
O=C(c1ccc(Cl)c([N+](=O)[O-])c1)N1CCCc2ccccc21	19µM*	16%	2%	7%	-2%	·
Cc1ccc(S(=O)(=O)NCCc2cn3ccsc3n2)cc1	2%	·	·	·	·	·
SMILES	FLuc modulator	ELG1 genotox	Rab9 prom act	p53 reactivation	NPC1 promoter act	SMN2 splice enh
O=C(Cc1ccccc1)NN1CCCCC1	-2%	-1%	-3%	2%	-14%	·
CCc1nnc(NS(=O)(=O)c2ccc(N/C=C\C(=O)c3ccc(C)cc3)cc2)s1	19µM*	8%	-7%	?	0%	23%
CC1CN(C(=S)SCCN2Cc3ccccc3C2=O)CC(C)O1 (centres undefined)	-10%	0%	8%	13%	1%	-19%
C/C(=N/NC(=O)c1cc2ccccc2cc1O)c1ccco1	5.4µM*	?	1.6µM*	-7%	2.8µM*	·
Cc1cccc(NC(=O)CSc2nc3ccccc3c(=O)n2C)c1	-5%	6%	-6%	-2%	-11%	·
O=C(O)c1cccc(CSc2ncn[nH]2)c1	19µM*	-1%	?	4%	12%	·
Cc1ccc(O)c(C2=Nc3ccccc3C2(C)C)c1	12µM*	?	?	?	29%	11%
Cc1ccc(-c2nc3ccsc3c(=O)[nH]2)cc1	12µM*	?	?	20%	21%	18µM*
O=C(Nc1ccc(CN2CCOCC2)cc1)c1cc2ccccc2o1	3.8µM*	12%	0.63µM*	19%	1.6µM*	5.6µM*
COc1ccc(Cl)cc1C(=O)Nc1ccc2c(c1)OCO2	24µM*	?	?	?	?	15%
CC1Oc2ccccc2C=C1/C=N/NC(=O)c1ccccc1O (centres undefined)	1.7µM*	-3%	?	?	?	13µM*
Cc1ccc2sc(NNC(=O)C3COc4ccccc4O3)nc2c1C (centres undefined)	0%	-2%	2%	9%	-1%	10µM*
COc1ccc(CCNC(=O)c2cccs2)cc1OC	-1%	-2%	-5%	-2%	-5%	10%
C=CCN(C(=O)Cc1cccs1)c1nc(-c2ccc(S(C)(=O)=O)cc2)cs1	17µM*	0%	?	?	?	·
Cc1ccccc1C(=O)Oc1cc(N)n(S(C)(=O)=O)n1	?	2%	-8%	2%	4%	7%
COc1cccc(N=Nc2c(C)[nH]n(-c3ccccc3)c2=O)c1	11µM*	?	?	·	?	·
Cc1ccc(/C=C\c2nccc3c2[nH]c2ccccc23)cc1	1.7µM*	?	?	0%	?	?
Cc1ccc2cc(CN(Cc3ccco3)S(=O)(=O)c3c(C)ccc4nsnc34)c(=O)[nH]c2c1	-13%	-14%	-2%	-1%	1%	35µM*
O=[N+]([O-])c1ccc(NN=C2c3ccccc3Cc3ccccc32)c([N+](=O)[O-])c1	·	·	·	·	·	-4%[9.22 µM]
O=C(CSc1nnc(Cc2ccccc2)o1)c1ccccc1	?	?	5%	4%	13%	5%
